# Assay outcomes (PubChem BioAssay)
# In the library only some 3.5% were active in any assay of this set; here they are far more common.
# DNMT1 inh – inhibitors of human DNMT1; P26358; DNMT1 molecular beacon, Hinp1I cleavage, fluorescence; inhibition (reported as % activation of signal), % at 10 µM; 360,000 tested, 0.83% active; in the data active means inhibition above about 50%
# rCAG RNA binder – r(CAG) repeat RNA binding; 370,000 tested, 1.3% active; TO-PRO-1 dye displacement fluorescence; inhibition, % at 3 µM;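 active means inhibition above the plate cutoff, the mean of all test compounds on that plate plus 3 SD, cut at about 35% in these data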;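 further: 0% = DMSO alone and 100% = 100 µM mitoxantrone as full dye displacement; higher means more dye released from RNA so lower well fluorescence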
# LEDGF integ inh – blocks HIV-1 LEDGF/p75-dependent DNA integration; AID 743269; 370,000 tested, 0.64% active; inhibition, % at 3.7 µM; TR-FRET IN-LEDGF/p75 DNA integration, Eu/Cy5;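 active means inhibition above the screen-wide mean plus 3 SD, cut at about 13% in these data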;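 further: signal is the Cy5 over europium emission ratio at 671 and 618 nm; 0% = plate median of compound wells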
# UHRF1 MBD2 ctr – UHRF1 methyl-DNA binding inhibition | Q96T88 | UHRF1 binding to methylated oligo, TR-FRET | inhibition, % at 4.4 µM | 370,000 tested, 0.75% active | AID 687016; in the data active means inhibition above about 21%;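 further: UHRF1 SRA domain binding a hemimethylated CpG hairpin DNA probe; 0% = median of test compound wells and 100% = reference inhibitor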
# Target sequence (Q96T88 whole entry, looked up, the tested form may be a part): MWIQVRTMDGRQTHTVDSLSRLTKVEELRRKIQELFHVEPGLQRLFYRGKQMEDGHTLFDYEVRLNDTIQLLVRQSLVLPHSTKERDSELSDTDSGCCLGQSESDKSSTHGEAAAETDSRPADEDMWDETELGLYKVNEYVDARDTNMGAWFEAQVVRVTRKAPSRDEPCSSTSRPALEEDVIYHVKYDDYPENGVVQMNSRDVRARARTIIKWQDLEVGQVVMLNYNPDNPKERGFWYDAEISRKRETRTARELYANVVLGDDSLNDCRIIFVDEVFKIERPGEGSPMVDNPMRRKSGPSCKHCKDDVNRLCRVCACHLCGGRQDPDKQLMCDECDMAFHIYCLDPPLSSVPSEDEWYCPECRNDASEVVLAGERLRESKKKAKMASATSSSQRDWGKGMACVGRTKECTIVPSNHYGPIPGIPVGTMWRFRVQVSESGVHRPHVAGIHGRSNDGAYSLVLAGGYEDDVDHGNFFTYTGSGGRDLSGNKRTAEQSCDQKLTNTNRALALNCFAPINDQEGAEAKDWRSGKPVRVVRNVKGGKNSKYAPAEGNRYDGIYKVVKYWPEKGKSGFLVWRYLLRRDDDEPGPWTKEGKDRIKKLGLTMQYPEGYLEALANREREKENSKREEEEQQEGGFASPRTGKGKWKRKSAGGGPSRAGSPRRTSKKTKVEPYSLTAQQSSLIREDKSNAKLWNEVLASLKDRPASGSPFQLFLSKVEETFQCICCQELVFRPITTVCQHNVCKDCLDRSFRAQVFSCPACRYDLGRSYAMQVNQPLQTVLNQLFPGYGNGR
# MBD2 inh – MBD2-methylated oligo binding inhibition; TR-FRET, MBD2 binding to methylated oligonucleotide; 370,000 tested, 0.31% active; Q9UBB5; inhibition, % at 4.4 µM; AID 686964; in the data active means inhibition above about 13%
# PG9 binder – binds the HIV-1 gp120 antibody PG9; TR-FRET gp120-PG9 antibody binding; inhibition, % at 6.7 µM; 360,000 tested, 0.43% active; AID 624416; in the data active means inhibition above about 8.5%
# * marks the source's active call; other numbers are inactive results; / = no result shown.
SMILES,DNMT1 inh,rCAG RNA binder,LEDGF integ inh,UHRF1 MBD2 ctr,MBD2 inh,PG9 binder
CN(CCc1ccccc1)C(=O)c1cccc(NC(=O)Cc2cccc(NC(=O)C3CCN(C(=O)C4CC4)CC3)c2)c1,-4.6,4.7,0.3,96.2*,0.2,-0.8
Cc1ccc(/C=C/C(=O)Nc2ccc(S(=O)(=O)Nc3onc(C)c3C)cc2)cc1,3.0,68.4*,4.0,0.0,-0.3,0.2
CCCN(C)C[C@H]1OCc2cnnn2CCCC(=O)N([C@H](C)CO)C[C@@H]1C,1.1,-0.8,3.0,23.2*,12.8,0.8
Cc1ccc(O)c(NC(=O)CSc2n[nH]c(C)c2[N+](=O)[O-])c1,2.2,6.9,-0.2,33.1*,1.8,-2.9
CN(C)CCNc1ccc2ncn3c4ccc(O)cc4c(=O)c1c23,85.9*,-3.8,8.3,-67.1,1.4,-23.4
CCCCn1c(N)c(N(CCOC)C(=O)CSCc2ccccc2C)c(=O)[nH]c1=O,-0.7,-4.4,7.3,32.9*,13.1,-0.5
Nc1ccc(C(=O)Nc2nc3ccccc3s2)cc1,-4.2,2.0,-1.3,-4.3,3.6,-0.6
COc1ccc(CCNC(=O)c2cc(-c3ccc(Cl)c(Cl)c3)oc2C)cc1,-12.4,5.0,5.0,22.0*,8.7,0.6
CNc1cncc(-c2ccc(OCCCN(C)C)nc2)n1,1.9,0.5,-0.1,-1.6,-1.5,-0.5
COc1ccc(OC)c(CNc2c(C=O)c(=O)[nH]c3ccccc23)c1,-4.0,-5.5,1.4,43.2*,-2.6,-0.2
CC[C@@]1(C(=O)OC)N[C@H](CN(C)C(=O)Nc2ccc(F)cc2)[C@@H]2C(=O)N(C)C(=O)[C@@H]21,6.3,-0.7,-1.7,21.0*,10.7,-0.8
Cc1ccc(/C=N/NC(=O)c2nnn(-c3nonc3N)c2CN(C)C)o1,-1.1,-1.0,-2.5,0.5,2.8,1.0
COc1cccc(CN(Cc2cccnc2)S(=O)(=O)c2ccc(-n3cnnn3)c(C)c2)c1,5.1,-3.5,3.1,20.9*,4.4,-2.0
CCCS(=O)(=O)NC(=O)C1(C)CCCN(C(=O)c2ccccc2Br)C1 (stereo not given),1.0,1.3,-4.1,-1.6,-1.2,-0.6
Cc1sc2nc(SCC(=O)NCc3cccs3)[nH]c(=O)c2c1C,3.3,3.9,1.9,-1.0,2.7,0.0
COc1cc(NC(=O)COc2ccc([N+](=O)[O-])cc2)ccc1NC(=O)c1ccco1,11.5,9.6,3.4,2.7,6.7,-0.1
O=[N+]([O-])c1ccc(Cl)c2c1C1C=CCC1C(c1ccccn1)N2 (stereo not given),51.4*,32.9,5.2,-5.7,-0.8,0.8
O=C(Nc1nc2ccccc2c(=O)s1)c1ccco1,3.2,0.7,-1.6,-2.9,3.3,3.2
CN(C(=O)c1cccc(NC(=O)Cc2cccc(NC(=O)C3CCCN(C(=O)c4ccccc4)C3)c2)c1)C1CCC1 (stereo not given),7.2,6.2,1.9,0.3,-0.1,-1.8
O=C(Nc1ccc2c(c1)OCCO2)C(C1CC1)N1CCN(c2ccc(C(F)(F)F)cn2)CC1 (stereo not given),-0.9,2.3,1.4,-0.9,3.1,-0.8
COc1ccc(N2CCN(C(=O)CN(c3ccc(OC)cc3)S(=O)(=O)c3ccccc3)CC2)cc1,2.6,26.8,5.6,30.7*,8.1,-1.2
O=C(Cc1ccc(Cl)cc1Cl)NCc1cccnc1,1.0,2.0,-1.8,21.0*,0.9,1.3
CC(C)c1ccc(C(C(C(=O)c2ccccc2)N2CCOCC2)N2CCOCC2)cc1 (stereo not given),3.8,3.3,-1.0,46.9*,4.9,0.4
COCc1c(C(=O)N/N=C/c2ccncc2)nnn1-c1nonc1N,2.0,-1.3,2.8,1.3,6.6,-0.3
O=C(O)CCCC(=O)Nc1ccccc1C(=O)O,-1.4,2.0,15.6*,0.4,1.4,-1.8
SMILES,DNMT1 inh,rCAG RNA binder,LEDGF integ inh,UHRF1 MBD2 ctr,MBD2 inh,PG9 binder
COc1ccc(CN(C(=O)c2cc(=O)c3ccccc3o2)C2CCS(=O)(=O)C2)cc1OC (stereo not given),2.1,-1.4,2.2,21.5*,8.9,-3.2
FC(F)(F)c1ccccc1Cc1c(C2CCCCC2)nc2c3ccccc3ccn12,0.6,3.0,3.0,22.3*,2.5,-0.9
O=c1c2c3c(sc2nc(NCCO)n1Cc1ccco1)CCCCC3,-3.0,-2.5,-1.6,1.4,-0.1,-0.1
Cc1ccc(C(=O)C2=C(O)C(=O)N(CCCn3ccnc3)C2c2ccc(OC(C)C)cc2)o1 (stereo not given),-4.4,4.2,0.3,-8.3,-2.1,41.1*
CC1Sc2ccc(S(=O)(=O)N3CCC(C(=O)NCC(C)c4ccccc4)CC3)cc2NC1=O (stereo not given),-2.2,4.7,2.5,0.7,-2.7,-1.6
CC(=O)c1c(C)n(-c2ccccc2)c2ccc(OCC(O)CN3CCOCC3)cc12 (stereo not given),2.3,-6.9,-3.6,83.2*,0.1,-0.4
Cc1ccc(-c2nc3ccc(C)cn3c2Cc2cccc(Cl)c2)cc1,/,6.1,1.5,3.7,-2.1,-1.6
O=C1S/C(=C\c2cccs2)C(=O)N1c1ccc(O)cc1,-1.1,6.0,0.2,-4.0,0.7,-0.4
C=C(C)C(=O)N1CC2(CC(c3cccc(NC(=O)/C=C\C=C/C)c3)=NO2)C[C@H]1C(N)=O (stereo not given in full),-30.6,13.0,2.4,3.9,2.1,1.9
CC(CC(=O)Nc1ccc(Cl)c(S(=O)(=O)N2CCOCC2)c1)c1ccccc1 (stereo not given),-1.2,2.2,1.6,-1.5,1.1,-0.6
O=c1c([N+](=O)[O-])c(O)c2cccc3c2n1CCC3,12.7,3.4,2.2,1.8,3.8,-0.8
COC(=O)c1ccc2nc(C3CCCCC3)c(Cc3ccccc3OC)n2c1,/,4.4,5.9,12.0,-1.8,0.5
CCc1nnc(NC(=O)Cc2c[nH]c3ccccc23)s1,-20.4,4.0,-1.8,3.6,0.3,1.8
CCc1nnc(NC(=O)c2ccc(COc3ccccc3Cl)o2)s1,2.8,1.4,-3.3,27.8*,-1.2,2.0
COc1ccc(S[C@]2(C(=O)N3CCOCC3)CC(=O)N(C(=O)/C=C/c3ccccc3)[C@@H]2c2ccc(OC)cc2)cc1,/,10.1,5.4,-1.1,0.1,/
CCn1c(SCC(N)=O)nc2ccccc2c1=O,4.9,-1.6,-1.6,25.0*,4.4,-0.6
CCOC(=O)C1=CN(Cc2cccc(F)c2)S(=O)(=O)N(CC)C1c1ccc(F)c(Cl)c1 (stereo not given),0.1,4.7,-3.5,0.7,-0.7,-0.7
O=[N+]([O-])c1ccc(C(O)CN2CCOCC2)cc1 (stereo not given),-0.3,0.5,-0.4,-0.4,-2.8,-3.1
CC(SC(=S)N1CCCC1)C(=O)O (stereo not given),0.0,-2.1,0.3,24.3*,3.1,-0.9
Cc1ccccc1N1CCN(C2CCCN(C(=O)CCN3CCCCC3=O)C2)CC1 (stereo not given),2.0,-6.0,4.3,24.4*,1.4,2.9
CCN(C(=O)CSc1cc(-c2ccccc2)c2ccc(OC)cc2n1)C1CCS(=O)(=O)C1 (stereo not given),-6.3,12.4,0.2,10.1,9.0,1.6
